Results published in PubChem BioAssay AID818 (SRMLSC, 2007).
The whole screen tested about 140,000 compounds, of which about 2,100 (1.5%) were called active.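 How the source made its calls: active means viability at or under a set limit, the compound median less 4 SD (cut at about 6% in these data); inactive means the rest.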 Shown is part of a subset that was picked to be rich in actives.

test: primary screen for suppressors of beta-catenin knockout HCT116 cell growth, colon tumor, human (AID 818); settings: CellTiter-Glo, 60 h, at 10 µM, active compounds read low;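 further: 0% = Hyamine 1622 control at 20 µM and 100% = untreated cell control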

| Structure (SMILES) | viability |
| --- | --- |
| Cc1ccc2c(c1)=C/C(=C\c1c(O)[nH]c(=O)[nH]c1=O)C(=O)N=2 | 82.4% (inactive) |
| Cc1cccc(OP(=O)(Oc2cccc(C)c2)OC(c2ccccc2)C(F)(F)F)c1 (stereo not given) | 66.6% (inactive) |
| Cc1nn(Cc2ccccc2Cl)c(Cl)c1C(=O)OC(C(=O)NC(N)=O)C(C)C (stereo not given) | 83% (inactive) |
| CN(C)c1ccc(/C=C2\CC3C4CC=C5CC(O)CCC5(C)C4CCC3(C)C2=O)cc1 (stereo not given) | 2.09% (active) |
| C[N+]1(C)CCOC(O)(c2ccc(-c3ccc(C4(O)C[N+](C)(C)CCO4)cc3)cc2)C1 (stereo not given) | 79.5% (inactive) |
